According to PubChem BioAssay AID463173 (ICCB-Longwood Screening Facility, Harvard Medical School, 2010):
In all, about 52,000 compounds went through this assay and about 4,300 (8.3%) were called active. The list comes from a sample in which actives are over-represented; it also holds similar structures and randomly drawn compounds. Unmarked numbers belong to inactive results. Rule as the data show it: active = survival mostly below about 52% (no sharp cut-off); inactive = mostly above about 56%.

system: DeltatarO mutant; experiment: S. aureus survival, RN4220 and DeltatarO strains – OD600, teichoic acid synthesis inhibitors, primary screen (AID 463173); conditions: S. aureus RN4220 wild type/DeltatarO growth, OD600, 18 h, stronger effect = lower value, screened at 18.75 µg/mL (by protocol)

Compound	survival
O=C(c1ccccc1)n1nc(-c2ccccc2)nc1NCc1ccc(F)cc1	12% (active)
CCOC(=O)Nc1cccc(C(=O)O)c1	71%
COC(=O)CN1C(=O)CSc2ccc(S(=O)(=O)Nc3ccc(Cl)cc3C)cc21	124%
CN1C(C(=O)Nc2ccc(OC(F)(F)F)cc2)=CC(c2ccc3c(c2)OCO3)=NS1(=O)=O	80%
Cc1ccc(Cl)cc1N1CCN(CCNC(=O)Nc2ccc(Cl)cc2)CC1	-4% (active)
COC(=O)c1ccccc1NC(=O)c1ccc(COc2ccccc2Cl)o1	63%
CC1=C(c2ccc(C(C)C)cc2)S(=O)(=O)N=C1N1CCN(c2ccc(F)cc2)CC1	74%
Cc1ccccc1OCC(=O)NCC(c1ccc(Cl)cc1)N1CCCCC1 (configuration not stated)	66%
O=C(Nc1ccc(Cl)cc1)N1CCC(CN2CCCC2)CC1	84%
COc1cc2c(cc1NC(=O)COc1ccc(Cl)cc1Br)oc1ccccc12	51%
O=C(COc1ccc(F)cc1)Nc1ccc2nc(SCC(=O)N3CCCC3)sc2c1	91%
COc1ccc(CNC(=O)CSc2nc(-c3ccc(OC)cc3)cc(C(F)(F)F)n2)cc1	83%
COc1ccc(CNc2ncnc3c2c(-c2ccccc2)cn3-c2cccc(C)c2)cc1	67%
CCOc1ccccc1NC(=O)c1c(NCc2ccc(C)o2)sc2c1CCCCC2	95%
COc1ccccc1CNS(=O)(=O)c1cnc(N)nc1	89%
CC(C)(C)NC(=O)c1c(N)no[n+]1[O-]	92%
O=C(Cn1nc(-c2ccccc2)nc(Cc2ccccc2)c1=O)Nc1ccccc1	90%
COC(=O)c1c(-c2cccs2)csc1NC(=O)COc1ccccc1	78%
NS(=O)(=O)c1ccc(NC(=O)c2ccc3c(c2)CCN3S(=O)(=O)c2ccccc2)cc1	43% (active)
COc1cc2nc(NCc3ccccc3Cl)n3nc(-c4cccnc4)nc3c2cc1OC	105%
Cc1cc(=O)oc2ccccc12	83%
O=C(c1ccc(Cl)cc1)N1CCC(c2nc3ccccc3o2)CC1	79%
CCc1ccc(-n2c(=O)c3c4c(sc3n(Cc3ccc(F)cc3)c2=O)CCCC4)cc1	42%

Compound	survival
COc1ccccc1NC(=O)C1=C(C)Nc2ncnn2C1c1cccn1C (configuration not stated)	8% (active)
COc1cccc(CNC(=O)Cc2c(C(=O)O)c(C)cn2C)c1	8% (active)
CCC(=O)N1CCc2cc(CNS(=O)(=O)c3ccc(Cl)s3)ccc21	93%
O=C(CO)N/N=C\c1c(F)cccc1Cl	51%
COc1ccc(-n2c(SCC(=O)N3CCCc4ccccc43)nc3c([nH]c4ccccc43)c2=O)cc1	101%
CCN1CCN(Cc2c(O)ccc3oc(C)c(C(=O)Nc4ccc(OC)c(Cl)c4)c23)CC1	66%
COCC(=O)N1CCC(n2nnc3cc(F)ccc32)CC1	53%
Cc1ccc2c(c1)C(c1ccc(F)cc1)N(C(=O)C(C)C)CC(=O)N2 (configuration not stated)	82%
O=c1[nH]ncc(NCCc2ccccc2)c1Cl	101%
CCOCCCN1C(=O)c2[nH]nc(-c3ccccc3O)c2C1c1ccc(CC)cc1 (configuration not stated)	39% (active)
COC(=O)c1ccc(CSc2nc3ccncc3n2Cc2ccc(F)cc2)cc1	93%
CC(=O)Nc1ccc(NC(=O)c2cc(-c3ccc4c(c3)OCCO4)on2)cc1	118%
COc1ccc(-c2csc(C)n2)cc1	75%
Cc1c(NC(=O)c2nc3ccccc3nc2N2CCCCC2)cccc1[N+](=O)[O-]	100%
COc1ccc(-c2nc(SCC(=O)Nc3ccccc3)c(-c3ccc(F)cc3)[nH]2)cc1OC	49%
C=C(C)c1cccc(C(C)(C)NC(=O)N(C)C2CCN(C)CC2)c1	82%
Cc1cccc(NC(=O)CN2C(=O)C(c3ccc(F)cc3)=NC23CCCCCC3)c1	87%
COC(=O)c1cc2sccc2n1CC(=O)Nc1cc(Cl)ccc1OC	99%
CCc1cccc(C)c1NC(=O)CCCn1nc(C)c2sc3ccccc3c2c1=O	86%
COc1ccc(S(=O)(=O)c2c(Nc3ccccc3F)sc(C(=O)c3cccc(OC)c3)c2N)cc1	97%
COc1ccc(N2CCN(S(C)(=O)=O)CC2)cc1	86%
CC(C)CCNC(=O)Cn1c(-c2cccs2)cc2cc(F)ccc21	94%
CC(=O)c1ccc(NC(=O)c2ncn(-c3ccccc3)n2)cc1	34% (active)

Compound	survival
COc1ccc(OC)c(C2c3c(oc4ccc(C)cc4c3=O)C(=O)N2CCCN(C)C)c1 (configuration not stated)	73%
Cc1ccc(CCNC(=O)c2ccc3c(Cl)c4c(nc3c2)CCCC4)cc1	61%
COc1ccc2c(CNCCc3ccco3)c(C(=O)O)n(Cc3ccccc3)c2c1	101%
O=C(c1ccc(Cl)cc1)n1nc(-c2cccnc2)nc1NCc1ccc(F)cc1	43% (active)
COc1cc([N+](=O)[O-])ccc1NC(=O)N1CCN(c2cc(-c3noc(C)n3)ccc2C)CC1	94%
COc1ccc(NC(=O)CN2CCN(Cc3ccccc3Cl)S2(=O)=O)cc1Cl	41%
COc1ccccc1N1CCN(C(=O)c2cc3c(s2)-c2ccccc2OC3)CC1	88%
COc1ccc(-c2cn3c(n2)sc2cc(C(=O)NC4CCCCC4)ccc23)cc1	79%
Cc1ccccc1C(=O)Nc1ccc(-c2nc3ccccc3o2)cc1	101%
Cc1csc2nc(COc3ccc(NC(=O)C(C)C)cc3)cc(=O)n12	98%
Cc1ccc2onc(CNC(=O)N3CCN(c4cccc(C)c4C)CC3)c2c1	48%
COc1ccc(CCNC(=O)c2cc(=O)[nH]c3ccc(S(=O)(=O)N4CCCCC4C)cc23)cc1OC (configuration not stated)	117%
Cc1ccc(NC(=O)c2cc(-c3cccs3)nc3ccccc23)c(C)c1	57% (active)
CCOc1ccc2c(c1)c(=O)c(C(=O)c1ccc(CC)cc1)cn2CC(=O)Nc1ccccc1C	70%
CCN(CC)CCNC(=O)c1ccc(-n2c(-c3ccccc3)cc3c2CCCC3)cc1	8% (active)
COc1cc(OC)c(NC(=O)N2CC=C(c3c[nH]c4ccccc34)CC2)cc1Cl	75%
COc1ccc(CNC(=O)Nc2ccc3c(c2)N(C)C(=O)c2ccccc2S3)cc1	112%
Cc1nc2nc(NC(=O)CC(C)C)[nH]n2c(=O)c1Cc1ccccc1	113%
NC1CCC(c2ccccc2)CC1 (configuration not stated)	78%
COc1ccc(CNCCC(c2ccc(C)cc2)c2ccco2)cc1 (configuration not stated)	64%
N#CC1=C(N)NC(SCC(=O)Nc2ccc(Br)cc2)=C(C#N)C12CCCCC2	12% (active)
COc1ccccc1CNS(=O)(=O)c1cc(Br)cc2c1N(C(C)=O)C(C)C2 (configuration not stated)	53%
Cc1cccc(NC(=O)c2cc3c([nH]c2=O)CC(c2ccccc2)CC3=O)c1 (configuration not stated)	20% (active)

Compound	survival
Cc1ccc(CSc2ncc(Cl)c(C(=O)Nc3sc4c(c3C(N)=O)CCCC4)n2)cc1	105%
O=C(Cc1ccccc1)Nc1sc2c(c1C(=O)Nc1ccccc1)CCCCC2	50%
COc1ccc(NC(=O)Cn2c(=O)c3cccn3c3ccccc32)cc1Cl	42% (active)
COc1ccc(C(=O)Nc2ccccc2C(=O)OCc2cc(=O)n3c4c(sc3n2)CCCC4)cc1	72%
COc1cc2c(-c3cc(Br)ccc3O)nc3c(c(C)nn3-c3ccccc3)c2cc1OC	77%
Cc1cccc(OCC(=O)Nc2ccccc2OCc2cc(=O)n3cc(C)ccc3n2)c1	94%
Cc1cc(N2CCC(C)CC2)nc2ccc(NC(=O)Cc3ccccc3Br)cc12	46% (active)
CCC(=O)N1c2ccccc2CC1C(=O)NCCN1CCN(c2cc(Cl)ccc2C)CC1 (configuration not stated)	52% (active)
O=C(CSc1nc2c([nH]c3ccccc32)c(=O)n1-c1cccc(C(F)(F)F)c1)N1CCCC1	71%
COc1ccc(OC)c(NC(=O)Cn2c(CCC(=O)O)ccc2-c2ccccc2)c1	103%
CC1=CC(C)(C)N(CC(=O)c2ccccc2)c2ccc(C)cc21	97%
Cc1ccc(NC(=O)c2c(C)nn(-c3ccccc3)c2-n2cccc2)c(Cl)c1	79%
COc1ccc(S(=O)(=O)c2cc3cc(OC)ccc3oc2=O)cc1	99%
CCN(CC)CC(=O)N1CCCC1=O	100%
Cc1csc2nc(COC(=O)c3ccccc3NC(=O)c3ccc(F)cc3)cc(=O)n12	55%
COc1ccc(CNC(=O)c2ccc3c(c2)CCN3S(=O)(=O)c2ccccc2)cc1	36% (active)
COc1cc(NC(=O)Cn2c(=O)oc3cc(S(=O)(=O)N4CCCCCC4)ccc32)cc(OC)c1	95%
CCOc1ccc(C(=O)OCc2cc(=O)n3nc(C4CC4)sc3n2)cc1	80%
CCCCNC(=O)c1ccc2c(c1)N(CC)C(=O)c1ccccc1S2	102%
O=c1oc(-c2cccc3ncccc23)nn1Cc1ccccc1F	102%
CCOc1ccccc1NC(=O)NCCn1c(=O)oc2ccc(C)cc21	71%
CCc1sc(Nc2cccc(C)c2)nc1-c1cc2cccc(OC)c2oc1=O	94%
Cc1ccc(NS(=O)(=O)c2ccc3c(c2)[C@H]2C=CC[C@H]2[C@@H](c2ccc(F)cc2)N3)cc1C	58%
